# Measured values as given in ChEMBL document CHEMBL4513216, “Probing the Open Global Health Chemical Diversity Library for Multistage-Active Starting Points for Next-Generation Antimalarials” (ACS Infect Dis, 2020).
# Among all 68,000 compounds or so, about 2,700 (4%) showed an effect of 50% or more. The list comes from a sample in which strong results are over-represented; it also holds similar structures and randomly drawn compounds.
# Test system: Plasmodium berghei
# Experiment: Screen against P. berghei liver stage (PbLuc), transformed with Luciferase, at 2uM
# Type: functional, HepG2
# Conditions: tested at 2 uM
row,SMILES,INHIBITION
1,COCCNC(=O)Cn1c(-c2cccc(F)c2)nc(C)c(CCO)c1=O,-4.75%
2,CC(C)(C)NC(=O)c1ccn(COc2c(Cl)cccc2Cl)n1,31.42%
3,CCN1CC(C(=O)NC(C)(C)C(=O)OC)CC1=O (stereo not drawn),-59.42%
4,CNC(=O)c1ccc(NC(=O)NC(C)c2cc(C)oc2C)cc1 (stereo not drawn),50.59%
5,Cc1cc(CN2CC[C@H]3C[C@H](C(=O)N4CCC(C)CC4)O[C@H]3C2)no1,34.88%
6,COCCN1C(=O)CCC12CCC(NCc1cccnc1OC)CC2 (stereo not drawn),12.95%
7,CC(CNC(=O)c1ccc(Cl)cc1F)N1CCCC1 (stereo not drawn),9.57%
8,Cc1ccc(CNC(=O)NC2CCN(CC(F)F)CC2)cc1,-5.19%
9,Cc1ccc(C(=O)N(C)CC(=O)NCC(F)(F)F)cn1,71.4%
10,NC(=O)CN1C(=O)CO[C@H]2CN(Cc3ccccc3)C[C@H]21,41.93%
11,CCN(CC)C(=O)c1cc(Br)cc(S(=O)(=O)N2CCOCC2)c1F,0.48%
12,CCn1nc(C)c2c1cnn2CCNS(=O)(=O)c1ccccc1,0.36%
13,CSCC(=O)N1CCC(Oc2cccc(C)c2)CC1,10.91%
14,Cc1ccc(CN2CC3(CCN(C(=O)C4CC4)CC3)CC2C(=O)O)o1 (stereo not drawn),15.46%
15,COc1ccc(CCN2C(=O)O[C@@H]3CN(C)C[C@@H]32)cc1,-7.29%
16,Cn1cc(CN2CCOC[C@H]2c2nc(C(C)(C)C)co2)c2ccccc21,50.17%
17,Cc1cccc(NCC(=O)Nc2cc(F)ccc2F)c1C(N)=O,38.91%
18,COCCCC(=O)NS(=O)(=O)c1ccc2c(c1)OCCCO2,54.85%
19,O=C(O)c1sccc1Oc1ccc(NC(=O)C2CC2)cc1,19.62%
20,Cn1nc2c(cc1=O)CN(Cc1coc(-c3ccccc3)n1)CC2,17.31%
21,CCn1cnnc1CCNC(=O)c1ccc(F)c(Br)c1,2.9%
22,CCc1ocnc1C(=O)N1CCCC1c1noc(C2CC2)n1 (stereo not drawn),43.85%
23,CNS(=O)(=O)c1ccc(CN2CCN3CCNC(=O)C3C2)cc1 (stereo not drawn),-43.5%

row,SMILES,INHIBITION
1,CCOc1cccc2c1OCC(C(=O)NS(=O)(=O)c1ccc(Br)s1)=C2,-20.93%
2,COCCN1CCCC2(CCN(c3nccc4ccccc34)C2)C1=O (stereo not drawn),50.61%
3,Cc1ccc(-c2cn(C3CCN(C(=O)[C@H]4CCCO4)CC3)nn2)cc1,74.44%
4,Cn1ccc(C(=O)NC2CCC23CCN(C(=O)c2cnccn2)CC3)c1 (stereo not drawn),-3.25%
5,Cc1ccc(N(Cc2ccco2)C(=O)Cc2cc(=O)n(C)[nH]2)cc1,-12.06%
6,CN(C)C(=O)C1CCC2(CCNCC2)C1 (stereo not drawn),26.55%
7,Cc1ncoc1C(=O)N1C[C@H]2CCC[C@@]2(COCc2cccnc2)C1,30.77%
8,CC(=O)N1CCO[C@@H]2CN(S(=O)(=O)c3cccnc3)C[C@@H]2C1,-37.03%
9,NC(=O)C1CCCN1Cc1cccc(NC(=O)c2cc(Cl)cc(Cl)c2)c1 (stereo not drawn),3.14%
10,CN(CCCc1ccccc1)C(=O)c1cn2c(n1)CNCC2,-12.28%
11,CC(C#N)CNS(=O)(=O)c1ccc(Br)c(F)c1 (stereo not drawn),64.21%
12,O=S(=O)(NCC1OCCc2cn(CC3CCOCC3)nc21)C1CC1 (stereo not drawn),24.43%
13,Cc1cc(CNC2(CO)CCOCC2)ccc1Br,51.08%
14,OC1CCN(c2ccnc(NCCc3ccccc3Cl)n2)C1 (stereo not drawn),0.72%
15,CC(C)=CCN1CCN(CCCc2ccccc2)[C@H]2CS(=O)(=O)C[C@H]21,7.29%
16,O=C(NCC1CCS(=O)(=O)C1)c1ccco1 (stereo not drawn),69.48%
17,Cc1ccc(-c2c[nH]c([C@@H]3COCCN3Cc3cccnc3)n2)cc1,3.84%
18,CCCNC(c1ccc(F)cc1)c1cccnc1 (stereo not drawn),26.18%
19,COc1cc(OC)c(CNC(=O)NCC(=O)N2CCCC2)c(OC)c1,-19.51%
20,CCN(CCn1cccn1)Cc1nc(-c2cccs2)oc1C,-9.1%
21,Cc1ccsc1CN1CCC(n2cc(C(O)c3ccccc3)nn2)CC1 (stereo not drawn),-6.04%
22,CNC(=O)C1CCCN(c2nc(-c3ccco3)nc3c2CCNCC3)C1 (stereo not drawn),-44.93%
23,O=C(c1cccnc1)N1CCCC2(CCN(c3ccsc3)C2=O)C1 (stereo not drawn),18.37%

row,SMILES,INHIBITION
1,c1ccc(CN2CCC3(CC2)Nc2ccccc2CO3)cc1,17.25%
2,Cn1cc(C(=O)Nc2cccc(F)c2)ccc1=O,-66.38%
3,Cc1cc(C)nc(C2CCN(C(=O)CCn3ncc4ccccc43)C2)n1 (stereo not drawn),30.73%
4,CCN(CC)CCN(C)c1nc(-c2ccc(Cl)cc2)nc2c1CNC2,81.59%
5,Cc1nc(C)n(CC2CCCCN2CC(=O)NC(C2CC2)C2CC2)n1 (stereo not drawn),17.75%
6,Cc1cc(C)n(CC2CCCN2C(=O)c2cccnc2N(C)C)n1 (stereo not drawn),56.02%
7,CC(CNC(=O)N1CCSCC1)Cc1cccs1 (stereo not drawn),-49.29%
8,Oc1cc(-c2ccccn2)nc(C2CCN(Cc3ccncc3)CC2)n1,-1.49%
9,O=C(NCCNc1cnccn1)N1CCCC1,-12.31%
10,O=S(=O)(Cc1ccccc1F)NCCCN1CCCCC1,21.18%
11,c1ccc(-c2ncc(CNC3CCc4ncnn4C3)cn2)cc1 (stereo not drawn),15.31%
12,CN1CCN(C[C@H]2CC[C@@H](Cc3ccc4c(c3)OCO4)O2)CC1,25.69%
13,CC1CCc2nc(NS(=O)(=O)c3cnn(C)c3)sc2C1 (stereo not drawn),54.52%
14,N#Cc1cccnc1N1CCCN(C(=O)CCc2nccs2)CC1,-71.75%
15,Cc1csc(N(C)C(=O)C2CC(=O)N(c3ccccc3Cl)C2)n1 (stereo not drawn),-29.95%
16,O=C(Nc1ccc(F)cc1F)N(CCC(F)(F)F)C[C@H](O)CO,66.83%
17,O=C(NC1CCS(=O)(=O)c2ccccc21)c1cccs1 (stereo not drawn),79.83%
18,COc1ccc(-c2cc3cccn(CC(=O)N4CCOCC4)c-3n2)cc1,-16.87%
19,Cc1nn(C)c(C)c1NC(=O)CN1CCCC1c1noc(C(C)C)n1 (stereo not drawn),12.66%
20,CC(NC(=O)N1CCC[C@H]1CO)c1noc(-c2ccccc2)n1 (stereo partly drawn),5.28%
21,O=C(c1cscn1)N1C[C@@H]2C[C@@H](c3nnc(C4CC4)o3)O[C@@H]2C1,-4.1%
22,COCC(=O)N1C[C@H]2CNC[C@@]2(C(=O)NCc2c(C)noc2C)C1,1.8%
